The source made the active and inactive calls. Unless noted, the rule behind the calls is not given here.
Tests used:
[1] = HepG2 liver cancer cell viability effects, profiling panel, resazurin fluorescence, 24 h, PK04 Diversity Set (AID 1172); conditions: higher = more signal
[2] = basal S. cerevisiae growth modulation, no modifier, primary screen, OD600, strain BY4716, 24 h, basal condition (AID 1173); conditions: OD600, 24 h, higher = more signal, called active from +8 up or from −8 down
[3] = MM1S myeloma cell viability, profiling panel, resazurin fluorescence, basal, 24 h, PK04 Diversity Set (AID 1174); conditions: higher = more signal, called active from +8 up or from −8 down;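 note: MM1S multiple myeloma cell line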
[4] = biological target: Dihydroorotate dehydrogenase (quinone), mitochondrial (Plasmodium falciparum (isolate 3D7)) (UniProt Q08210); experiment: PfDHODH enzyme inhibitors, primary screen, biochemical, C-terminal His tag, absorbance 600 nm (AID 1175); conditions: DCIP absorbance 600 nm, higher = more signal, called active from +8 up or from −8 down;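 note: recombinant parasite enzyme with a five histidine tag at its C terminus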
[5] = P. aeruginosa biofilm formation inhibitors, primary screen, strain PAO1, LB-PBS medium, absorbance 600 nm (AID 1176); conditions: P. aeruginosa PAO1 growth/biofilm, A600, 12 h; higher = more signal
[6] = S. cerevisiae RM11-1a growth modifiers, primary screen, strain RM11-1a, OD600, basal, 24 h (AID 1177); conditions: OD600, 24 h, higher = more signal, called active from +8 up or from −8 down;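 note: cultures grown under basal conditions with no added stressor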
[7] = E. coli acrAB mutant growth effects, primary screen, E. coli filamentation inducers, strain DRC39, OD650, 24 h (AID 1178); conditions: higher = more signal, called active from +8 up or from −8 down;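 note: growth measured as culture turbidity by optical density at 650 nm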
[8] = E. coli acrAB mutant growth effects, primary screen, E. coli filamentation inducers, strain DRC39, OD650, 48 h (AID 1179);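 note: screen aims at cell division blockers that make cells filament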; conditions: E. coli DRC39 delta-acrAB growth, higher = more signal, called active from +8 up or from −8 down
[9] = RPMI8226 myeloma cell viability, profiling panel, resazurin fluorescence, basal, 24 h, PK04 Diversity Set (AID 1180); conditions: higher = more signal;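 note: RPMI8826 multiple myeloma cell line at 5000 cells per well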
[10] = biological target: E3 ubiquitin-protein ligase XIAP (Homo sapiens) (UniProt P98170); experiment: XIAP binders, primary screen, biophysical, small-molecule microarray, fluorescence 635 nm (AID 1181); conditions: small-molecule microarray binding, higher = more signal;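 note: score merges 667 nm emission and signal to noise over triplicate slides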
[11] = test system: XIP peptide (Xip251-270) binding; experiment: small-molecule binders of XIP peptide, primary screen, biochemical, small-molecule microarray, fluorescence 635/667 nm, 0.1 µg/mL protein (AID 1182); conditions: fluorescent protein binding, 635 nm, higher = more signal, called active from +8 up or from −8 down
XIP peptide (Xip251-270) = experiment: small-molecule binders of XIP peptide, primary screen, biochemical, small-molecule microarray, fluorescence 635/667 nm, 0.5 µg/mL protein (AID 1183); conditions: small-molecule microarray binding, fluorescence 635 nm; higher = more signal
[12] = Plasmodium falciparum growth inhibition, primary screen, strain 3D7, DAPI fluorescence, 100 nL (AID 1184);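 note: parasites grown inside human red blood cells in medium with human serum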; conditions: P. falciparum 3D7 growth, 3 d, higher = more signal
[13] = biological target: Homeobox protein Hox-A13 (Mus musculus) (UniProt Q62424); experiment: inhibitors of HoxA13-DNA binding, primary screen, biochemical, fluorescence polarization, labeled oligonucleotide (AID 1185); conditions: 15 min, higher = more signal, called active from +8 up or from −8 down
[14] = inhibitors of hydroxyurea-induced Chk1 phosphorylation, primary screen, imaging, HeLa, phospho-Chk1 antibody, percent positive cells (AID 1186); conditions: hydroxyurea-induced phospho-Chk1 immunofluorescence imaging, higher = more signal
[15] = inhibitors of hydroxyurea-induced Chk1 phosphorylation, primary screen, imaging, HeLa, phospho-Chk1 nuclear intensity (AID 1187); conditions: hydroxyurea-induced phospho-Chk1 immunofluorescence imaging, higher = more signal

E3 ubiquitin-protein ligase XIAP (Homo sapiens), sequence (P98170 whole entry, looked up): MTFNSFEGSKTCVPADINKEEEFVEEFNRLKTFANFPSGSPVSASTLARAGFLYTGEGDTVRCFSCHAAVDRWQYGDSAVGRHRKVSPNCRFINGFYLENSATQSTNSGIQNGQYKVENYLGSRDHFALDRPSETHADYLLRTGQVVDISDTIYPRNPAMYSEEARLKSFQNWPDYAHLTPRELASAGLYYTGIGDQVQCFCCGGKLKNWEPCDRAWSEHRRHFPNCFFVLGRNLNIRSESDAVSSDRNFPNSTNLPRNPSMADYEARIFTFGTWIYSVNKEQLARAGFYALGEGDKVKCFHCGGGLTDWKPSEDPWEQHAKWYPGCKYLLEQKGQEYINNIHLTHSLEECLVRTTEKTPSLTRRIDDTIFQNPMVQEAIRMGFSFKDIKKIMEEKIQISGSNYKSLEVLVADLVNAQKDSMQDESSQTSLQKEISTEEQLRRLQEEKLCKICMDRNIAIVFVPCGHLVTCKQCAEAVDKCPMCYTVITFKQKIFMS
Homeobox protein Hox-A13 (Mus musculus), sequence (Q62424 whole entry, looked up): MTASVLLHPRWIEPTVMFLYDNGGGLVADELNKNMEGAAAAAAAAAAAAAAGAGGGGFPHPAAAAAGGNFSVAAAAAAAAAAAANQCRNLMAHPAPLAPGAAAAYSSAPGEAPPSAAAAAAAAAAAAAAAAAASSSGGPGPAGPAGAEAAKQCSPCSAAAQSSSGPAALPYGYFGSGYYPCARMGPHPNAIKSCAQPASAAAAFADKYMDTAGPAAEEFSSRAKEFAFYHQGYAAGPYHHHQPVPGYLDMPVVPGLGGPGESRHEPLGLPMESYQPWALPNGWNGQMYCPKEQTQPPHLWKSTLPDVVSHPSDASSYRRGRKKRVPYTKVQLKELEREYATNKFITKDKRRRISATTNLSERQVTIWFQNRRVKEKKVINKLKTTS
Dihydroorotate dehydrogenase (quinone), mitochondrial (Plasmodium falciparum (isolate 3D7)), sequence (Q08210 whole entry, looked up): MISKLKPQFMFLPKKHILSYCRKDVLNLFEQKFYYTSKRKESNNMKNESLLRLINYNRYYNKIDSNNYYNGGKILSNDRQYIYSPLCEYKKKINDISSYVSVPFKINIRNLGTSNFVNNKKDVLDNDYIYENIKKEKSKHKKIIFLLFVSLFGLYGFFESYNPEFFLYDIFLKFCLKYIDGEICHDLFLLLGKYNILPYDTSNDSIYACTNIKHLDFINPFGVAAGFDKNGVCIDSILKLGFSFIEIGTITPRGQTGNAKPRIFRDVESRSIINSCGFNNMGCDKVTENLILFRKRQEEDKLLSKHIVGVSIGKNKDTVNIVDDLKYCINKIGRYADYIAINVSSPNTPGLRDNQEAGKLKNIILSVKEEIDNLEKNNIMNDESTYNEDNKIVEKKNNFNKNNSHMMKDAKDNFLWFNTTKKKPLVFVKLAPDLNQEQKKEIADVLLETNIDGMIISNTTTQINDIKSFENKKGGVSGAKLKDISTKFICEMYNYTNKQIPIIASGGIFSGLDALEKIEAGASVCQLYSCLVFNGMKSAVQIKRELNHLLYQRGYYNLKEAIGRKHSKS

Row | SMILES | z-score [1] | z-score [2] | z-score [3] | composite z-score [4] | z-score [5] | z-score [6] | z-score [7] | z-score [8] | z-score [9] | composite z-score [10] | composite z-score [11] | composite z-score (XIP peptide (Xip251-270)) | z-score [12] | z-score [13] | z-score [14] | z-score [15]
1 | CS(=O)(=O)CCOC(=O)C1=CC(c2ccc(CO)cc2)=CC(C2CC2)N(Cc2cc3c(cc2Br)OCO3)C=C1C(=O)OCCS(C)(=O)=O (centres undefined) | -0.311 | -4.92 (inactive) | -2.7 (inactive) | -0.735 (inactive) | 0.613 (inactive) | 0.478 (inactive) | 0.537 (inactive) | -0.75 (inactive) | -2.19 | 0.14 | 0.0295 (inactive) | 0.639 | -2.58 | -2.94 (inactive) | -0.572 (inactive) | -0.534 (inactive)
2 | [N-]=[N+]=NCc1ccccc1[C@@H]1OC(c2ccc(OCCCO)cc2)=N[C@]1(Cc1ccccc1)C(=O)N1CCCCC1 | -0.596 | -1.11 (inactive) | -1.3 (inactive) | 0.678 (inactive) | -0.621 (inactive) | 1.48 (inactive) | 0.775 (inactive) | 0.345 (inactive) | -0.94 | -0.257 | 0.34 (inactive) | 0.654 | -2.23 | -3.35 (inactive) | -0.837 (inactive) | -0.726 (inactive)
3 | O=c1cccc(CCc2ccccc2)o1 | -0.523 | -3.45 (inactive) | -0.0074 (inactive) | -1.19 (inactive) | -0.156 (inactive) | -0.259 (inactive) | -0.74 (inactive) | -0.608 (inactive) | -0.753 | 0.273 | 0.223 (inactive) | 0.903 | 2.16 | -3.17 (inactive) | 0.576 (inactive) | 0.158 (inactive)
4 | COC(=O)[C@@]1(Cc2ccccc2)[C@H]2c3cc(C(=O)N(C)C)n(Cc4cc(C)n(C)n4)c3C[C@H]2CN1C(=O)c1ccccc1 | -1.03 | 0.289 (inactive) | -0.99 (inactive) | -0.857 (inactive) | 0.687 (inactive) | -0.211 (inactive) | -1.12 (inactive) | -0.944 (inactive) | -0.566 | 0.0737 | -0.0185 (inactive) | 0.635 | -1.19 | -5.13 (inactive) | 0.489 (inactive) | 0.42 (inactive)
5 | O=C/C=C/c1ccc(Cl)cc1 | -0.831 | -18 (active) | -0.832 (inactive) | -1.96 (inactive) | 0.475 (inactive) | -4.94 (inactive) | 0.3 (inactive) | 0.782 (inactive) | -0.81 | -0.134 | -1.5 (inactive) | -0.314 | 0.364 | 0.168 (inactive) | -0.0674 (inactive) | -0.659 (inactive)
6 | CCCCC=C[C@@H](NC(=O)c1ccc(C(=O)OC)cc1)c1ccccc1 | 2.26 | 0.399 (inactive) | 1.13 (inactive) | -0.543 (inactive) | -0.567 (inactive) | 1.18 (inactive) | -0.0227 (inactive) | 0.623 (inactive) | 3.78 | -0.145 | 2.97 (inactive) | 0.0677 | -1.38 | -4.21 (inactive) | 0.492 (inactive) | 0.256 (inactive)
7 | C=CC[C@@H](OC(=O)Nc1ccc(OC)cc1)c1ccc(O)c2ccccc12 | -1.07 | -16.6 (active) | -6.13 (inactive) | -7.4 (inactive) | 1.73 (inactive) | -20.3 (active) | 0.305 (inactive) | -0.473 (inactive) | -4.48 | 0.0413 | 1.08 (inactive) | 0.737 | -0.166 | -0.5 (inactive) | 0.311 (inactive) | 0.626 (inactive)
8 | CC(C)NC(=O)[C@@H]1c2ccccc2C(=O)N(Cc2ccccc2)[C@H]1c1ccc(CO)cc1 | -0.043 | 0.349 (inactive) | -0.889 (inactive) | 0.0505 (inactive) | 0.292 (inactive) | -0.714 (inactive) | 0.0003 (inactive) | -0.176 (inactive) | -0.239 | -0.0473 | 0.747 (inactive) | -0.138 | -0.679 | -2.9 (inactive) | -0.0443 (inactive) | 0.0197 (inactive)
9 | COc1cccc(C(=O)O[C@H]2CC[C@]3(C)C4=C(CCC3C2(C)C)[C@]2(C)CC[C@H]([C@H](C)CCCC(C)C)[C@@]2(C)CC4)c1 (some centres undefined) | 0.514 | -0.488 (inactive) | 0.697 (inactive) | -2.17 (inactive) | 0.671 (inactive) | -1.62 (inactive) | 0.621 (inactive) | 1.18 (inactive) | 0.815 | 0.132 | -0.019 (inactive) | -0.519 | -0.0127 | -0.87 (inactive) | 0.811 (inactive) | 1.77 (inactive)
10 | O=C(CS)NCCCCCCNC(=O)[C@H]1C[C@H]2C(=O)N3CCC[C@H]3C(=O)N2[C@H]1c1cccc(OCCO)c1 | -0.162 | 0.232 (inactive) | -0.837 (inactive) | -0.15 (inactive) | 0.0499 (inactive) | -0.656 (inactive) | -0.34 (inactive) | -0.596 (inactive) | -0.953 | 0.104 | 0.517 (inactive) | 0.773 | -0.0979 | -3.15 (inactive) | -0.188 (inactive) | -0.318 (inactive)
11 | C=CC[C@@]1(C(=O)N2CCOCC2)N=C(c2ccc(OCCCO)cc2)O[C@@H]1c1ccccc1N=[N+]=[N-] | -0.268 | -1.24 (inactive) | -1.64 (inactive) | 0.443 (inactive) | -0.236 (inactive) | 0.367 (inactive) | 0.992 (inactive) | 0.123 (inactive) | -1.33 | 0.117 | 1.18 (inactive) | 0.598 | -1.75 | -3.44 (inactive) | -0.217 (inactive) | -0.141 (inactive)
12 | COc1ccc([Si](C)(C)[C@H]2[C@H](CCn3cc(CCO)nn3)O[C@@]3(C(=O)N(Cc4ccc(N5CCOC5=O)cc4)c4ccccc43)[C@@H]2C)cc1 | -0.909 | 0.93 (inactive) | -2.57 (inactive) | 0.604 (inactive) | 0.802 (inactive) | 1.22 (inactive) | 0.864 (inactive) | 0.562 (inactive) | -2.01 | 0.339 | 0.523 (inactive) | 0.866 | -2.38 | -4.22 (inactive) | -1.11 (inactive) | -0.744 (inactive)
13 | COc1ccc([Si](C)(C)[C@@H]2[C@@H](CC(=O)N3CCC[C@H]3CO)O[C@]3(C(=O)N(C)c4c(Br)cc(C)cc43)[C@H]2C)cc1 | 0.27 | -1.62 (inactive) | 0.62 (inactive) | -1.88 (inactive) | 0.331 (inactive) | -1 (inactive) | 0.233 (inactive) | 0.0205 (inactive) | -0.128 | 0.287 | 0.0849 (inactive) | 0.507 | -0.949 | -6.11 (inactive) | -0.477 (inactive) | -0.466 (inactive)
14 | CN1C(=O)C2C(C1=O)C1C=C(CCCO)C2C(c2cccs2)N1C (centres undefined) | -0.341 | -0.37 (inactive) | -0.739 (inactive) | -1.36 (inactive) | -0.146 (inactive) | 0.185 (inactive) | 0.469 (inactive) | 0.742 (inactive) | -0.626 | -0.412 | -0.119 (inactive) | -0.0427 | 0.404 | -9.72 (active) | 0.207 (inactive) | -0.0851 (inactive)
15 | COc1ccc(CCNC(=O)[C@@]2(Sc3ccc(C)cc3)CC(=O)N(Cc3ccccc3Cl)[C@@H]2c2ccc(CO)cc2I)cc1 | 0.254 | -4.37 (inactive) | -2.75 (inactive) | -0.725 (inactive) | 0.379 (inactive) | -1.37 (inactive) | 0.853 (inactive) | 1.36 (inactive) | -1.71 | 0.0512 | 0.259 (inactive) | 0.391 | -0.694 | -2.24 (inactive) | 0.351 (inactive) | 0.606 (inactive)
16 | C[N+](C)(C)CCCCCCNC(=O)[C@H]1C[C@H]2C(=O)N3CCC[C@H]3C(=O)N2[C@H]1c1ccc(O)cc1 | 0.202 | -0.652 (inactive) | 0.488 (inactive) | -2.18 (inactive) | 2.48 (inactive) | -0.201 (inactive) | -0.834 (inactive) | -1.15 (inactive) | -0.603 | 0.127 | 1.07 (inactive) | 0.276 | -1.03 | 0.0641 (inactive) | -0.428 (inactive) | -0.356 (inactive)
17 | O=C1O[C@@H](c2ccccc2)[C@@H](c2ccccc2)N2[C@@H](c3ccccc3OCCO)[C@]3(C(=O)Nc4ccc(C#CC5(O)CCCCCC5)cc43)[C@@H](C(=O)Nc3nc4ccccc4s3)[C@H]12 | -0.592 | 0.193 (inactive) | -3.35 (inactive) | 0.18 (inactive) | 2.5 (inactive) | 1.86 (inactive) | -0.994 (inactive) | -1.19 (inactive) | -4.98 | 0.0077 | 0.0985 (inactive) | 0.626 | -2.16 | 2.1 (inactive) | 0.329 (inactive) | 0.288 (inactive)
18 | C=CCNC(=O)[C@@H]1[C@H]2C(=O)O[C@H](c3ccccc3)[C@H](c3ccccc3)N2[C@H](c2ccc(OCCO)cc2)[C@@]12C(=O)Nc1ccccc12 | 0.61 | -1.67 (inactive) | -0.0761 (inactive) | -2.04 (inactive) | 3.15 (inactive) | -0.412 (inactive) | 1.34 (inactive) | 0.548 (inactive) | -0.0855 | 0.0192 | 0.0997 (inactive) | 0.371 | -1.09 | -4.6 (inactive) | -0.122 (inactive) | -0.303 (inactive)
19 | CC(C)C(=C=CC[C@H](O)c1ccccc1OCCO)C[C@H](O)c1ccccn1 | 0.644 | -0.669 (inactive) | 0.34 (inactive) | -3.95 (inactive) | 0.4 (inactive) | 0.398 (inactive) | 0.762 (inactive) | 0.577 (inactive) | 0.285 | -0.226 | 0.241 (inactive) | 0.0067 | -1.41 | -4.79 (inactive) | 0.293 (inactive) | 0.546 (inactive)
